{"source": "PubChem BioAssay"}
{"assay": "RPMI8226 myeloma cell viability, profiling panel, resazurin fluorescence, basal, 24 h, PK04 Diversity Set (AID 1180);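 further: RPMI8826 multiple myeloma cell line at 5000 cells per well; test concentration not given here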", "conditions": "higher = more signal"}
{"smiles": "COc1ccc(COC(=O)NN=C2C[C@@H](O)[C@@H](O)[C@@H]3[C@@H]4C(=O)N(Cc5ccccc5)C(=O)[C@@H]4CC[C@@H]23)cc1", "z-score": 1.12}
{"smiles": "O=C1C=C[C@@H](O)[C@@H]2[C@@H]3C(=O)N(Cc4ccccc4)C(=O)[C@@H]3CC[C@@H]12", "z-score": -0.242}
{"smiles": "CCCC[C@H]1CN2[C@@H](CC[C@@H](C)[C@@H]2c2ccc(Br)cc2)C(=O)O1", "z-score": 0.919}
{"smiles": "COc1ccc(O[C@H]2C=C[C@@H](C#Cc3ccccc3)O[C@@H]2CO)cc1", "z-score": -0.021}
{"smiles": "O=C(NCCC[N+]1=CC=NC1c1ccccc1)N1CCCc2nc(-c3ccc(Br)cc3)ccc21", "note": "(configuration not stated)", "z-score": -0.29}
{"smiles": "C[C@H]1CC[C@@H](C(=O)O)N[C@@H]1c1ccc(C#Cc2ccccc2)cc1", "z-score": 0.0569}
{"smiles": "CC(C)CN1CCc2nc(-c3ccccc3)c3c(c2C1)CO[C@@H](C)C3", "z-score": 0.829}
{"smiles": "COc1ccc(COC(=O)NN=C2C[C@@H](O)[C@@H](O)[C@@H]3[C@@H]4C(=O)N(Cc5ccc6c(c5)OCO6)C(=O)[C@@H]4CC[C@H]23)cc1", "z-score": 0.18}
{"smiles": "COC(=O)C(C(=O)OC)C1CCCC(=O)C1", "note": "(configuration not stated)", "z-score": -0.53}
{"smiles": "CC(C)[C@@H](OCc1ccccc1)[C@H](C)C=NOC[C@@H](O)[C@H]1O[C@@H]2OC(C)(C)O[C@@H]2[C@H]1O", "z-score": -0.766}
{"smiles": "CCc1cc2c(nc1CC)CCN(CCC(C)=NO[C@@H]1O[C@H](COC(C)=O)[C@@H](OC(C)=O)[C@H](OC(C)=O)[C@H]1OC(C)=O)C2", "z-score": -0.387}
{"smiles": "COC(=O)[C@H](C)NC(=O)CCC1CC(OC(=O)NCCc2ccc(F)cc2)CC2(CCCC(COC(=O)NCCc3ccccc3OC)O2)O1", "note": "(some centres not stated)", "z-score": 0.833}
